The list is not random: actives were taken first. Their share in the collection is about 3.6%.
D1 ag: agonists of human D1 dopamine receptor; activation, % at 2 µM; hit rate 1% among 360,000; HEK293 T-REx D1 cells, calcium flux, agonist mode
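Inducible HEK293 T-REx D1 cells, force-coupled to calcium signalling, were plated at 4000 cells/well with tetracycline and held overnight at 30 C. After no-wash calcium dye loading, compound-evoked calcium rise over 180 s flagged agonists.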
D1 PAM: potentiators of human D1 dopamine receptor; P21728; AID 504651; hit rate 0.036% among 360,000; HEK293 TREx D1 cells, calcium flux, dopamine EC20 potentiation; potentiation, % at 10 µM; in the data active = potentiation above about 30%
D1 antagonist: blocks dopamine activation of the human D1 receptor; AID 504652; activity change, negative = inhibition, % at 10 µM; P21728; HEK293 TREx D1 cells, calcium flux, dopamine EC80; stronger effect = lower value; hit rate 3.2% among 360,000; in the data active = activity change below about -30%
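Cells carrying a force-coupled, tetracycline-inducible human D1 receptor report calcium flux. Each well gets a 10 s baseline, compound with 180 s monitoring, then an EC80 dopamine stimulus with a second 180 s kinetic read.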
TRHR ag: agonists of human TRH receptor | AID 493084 | TRHR cells, calcium flux fluo-8, FDSS agonist mode | P34981 | hit rate 0.18% among 360,000 | activation, % at 2 µM
Target sequence (P34981 whole entry, looked up): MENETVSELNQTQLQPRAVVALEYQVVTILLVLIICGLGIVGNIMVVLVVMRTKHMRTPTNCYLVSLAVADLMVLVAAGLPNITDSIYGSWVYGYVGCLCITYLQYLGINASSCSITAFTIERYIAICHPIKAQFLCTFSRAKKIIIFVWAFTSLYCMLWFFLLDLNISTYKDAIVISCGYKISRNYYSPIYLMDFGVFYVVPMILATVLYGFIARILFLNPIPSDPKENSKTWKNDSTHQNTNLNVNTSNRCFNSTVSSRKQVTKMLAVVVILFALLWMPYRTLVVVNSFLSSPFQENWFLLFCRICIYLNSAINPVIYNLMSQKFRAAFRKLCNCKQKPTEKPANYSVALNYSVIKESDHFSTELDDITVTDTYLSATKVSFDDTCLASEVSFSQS
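Fluo-8-loaded TRHR cells; 10 s baseline, compound added, kinetic Ca2+ fluorescence read 1/s, agonist mode.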
TRHR PAM: allosterically enhances the human TRH receptor | P34981 | AID 493056 | hit rate 0.66% among 360,000 | TRHR cells, fluo-8 calcium fluorescence, EC20 TRH enhancement | enhancement, % at 2 µM; in the data active = enhancement above about 30%
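Enhancer read-out: after compound pinning and an initial kinetic agonist-mode read, an EC20 of TRH (10 nM final) was injected and fluo-8 calcium signal (Ex 480/Em 530) followed at 1 s/cycle for 100 cycles in TRHR-expressing cells.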
LDHA block: blocks human lactate dehydrogenase A; P00338; purified LDHA, NADH/diaphorase-resazurin fluorescence; stronger effect = lower value; activity change, % (values are at about 110 or 230 µM); hit rate 0.15% among 480,000; in the data active = activity change below about -30%
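Human LDH5 at 2 nM final in Tris HCl pH 7.4 with 0.06 mM NADH and 0.2 mM pyruvate, reacted 5 minutes at room temperature. Remaining NADH coupled via diaphorase/resazurin; resorufin fluorescence read at 0 and 20 minutes, normalized to enzyme-free and DMSO wells.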
Of the large screens only hits and unclear results are named; the others gave an inactive call; ! = not active in a repeat. Cut-off read from the data, not from the text of the source, unless noted: active = activation above about 30%; inactive = the rest.

O=C(CCCN1C(=O)CCC1=O)Nc1ccccc1F	none
CCCCNC(=O)NCC(=O)NCCC	none (no result: D1 ag, D1 PAM, D1 antagonist, TRHR ag, TRHR PAM)
Cc1ccc(Nc2cc(C)c(C#N)c3nc4ccccc4n23)c(C)c1	D1 antagonist -38
COc1ccc(Nc2nc(NCCO)nc(N3CCCC3)n2)cc1	none (no result: D1 ag, D1 PAM, D1 antagonist, TRHR ag, TRHR PAM)
Cc1cc(OCC(=O)Nc2ccc(S(=O)(=O)N3CCN(C)CC3)cc2)ccc1Cl	none
CC(C)N(C)S(=O)(=O)N(C)CC1COc2ccccc2O1 (stereo not drawn)	LDHA block -32 (no result: D1 ag, D1 PAM, D1 antagonist, TRHR ag, TRHR PAM)
COc1ccc(COC(=O)Nc2cc3c(C(F)(F)F)nn(C)c3s2)cc1	TRHR PAM 30
CCN(CCn1cccn1)C(=O)c1cc(COc2ccc(F)c(F)c2)on1	D1 antagonist -32
Cc1cc(NC(=O)COC(=O)c2ccc(OC(F)(F)F)cc2)no1	none
CCSc1nnc(NC(=O)C2C3C=CC(C3)C2C(=O)O)s1 (stereo not drawn)	D1 antagonist -46
C[C@@H]1CN(S(=O)(=O)c2ccc3c(c2)OCCO3)CCN1S(=O)(=O)c1c(F)cccc1F	D1 antagonist -33
O=C(O)C(=O)/C(=C\c1ccccc1)c1ccc2ccccc2n1	none
CCOCCCNC(=S)N1CCN(c2nc(-c3ccccc3)cs2)CC1	none
COC(=O)c1cc(S(=O)(=O)NCc2cccc(OC)c2)cn1C	none
O=C(NCCN1CCN(c2cccc(Cl)c2)CC1)Nc1ccccc1	none
CCNC(=O)NC(=O)CN1CCN(c2ccccc2Cl)CC1	none (no result: D1 ag, D1 PAM, D1 antagonist, TRHR ag, TRHR PAM)
Cc1cc(C)nc(Nc2n[nH]c(COc3ccc(Cl)cc3)n2)n1	D1 ag 34
CCC(C)NC(=O)CSc1nc(-c2ccccc2)cc(C(F)(F)F)n1 (stereo not drawn)	none (no result: D1 ag, D1 PAM, D1 antagonist, TRHR ag, TRHR PAM)
COc1cccc2cc(C(=O)NCc3ccccn3)c(=O)oc12	D1 antagonist -49
CCCCOC(=O)c1ccc(NC(=O)/C(C#N)=C/c2ccc(-c3ccccc3)o2)cc1	D1 ag 127, TRHR ag 47
OC(CNCc1c(OCc2ccccc2)ccc2ccccc12)c1ccccc1 (stereo not drawn)	none (no result: D1 ag, D1 PAM, D1 antagonist, TRHR ag, TRHR PAM)
O=C(Nc1cccc(Cl)c1N1CCOCC1)c1cc([N+](=O)[O-])ccc1N1CCOCC1	none
COc1ccc(NC(=O)CSc2nnnn2-c2ccc(OC)cc2)cc1	D1 antagonist -80
CCNC(=S)N1CCN(c2nc(-c3cccc(OC)c3)cs2)CC1	D1 antagonist -30
COc1cc(CC(=O)OCc2ccc(Cl)cc2Cl)cc(OC)c1OC	none (no result: D1 ag, D1 PAM, D1 antagonist, TRHR ag, TRHR PAM)
COc1ccc(C(C(=O)NC2CCCCC2)N(Cc2cccnc2)C(=O)c2snc(C(N)=O)c2N)cc1 (stereo not drawn)	D1 antagonist -34
COc1cc(Cl)c(C)cc1NC(=O)c1cnn(-c2ccc(F)cc2F)c1C1CCN(C(=O)OC(C)(C)C)CC1	D1 antagonist -41
O=C(Cc1ccc(Cl)cc1)Nc1ncc([N+](=O)[O-])s1	D1 ag 31, D1 antagonist -43
CCNC(=O)C(=O)Nc1ccc(OC)c(Cl)c1	none
COc1ccc(-c2nnc(SCC(=O)Nc3ccc(C)cc3)n2C)cc1	D1 antagonist -90
c1ccc(Cn2c(NCc3ccco3)nc3ccccc32)cc1	D1 antagonist -36
CC(=O)c1ccc(N=C2NC(=O)C(CO)(CO)S2)cc1	none
CC1CCN(c2ccc3c(c2)S(=O)(=O)c2cccc(C(=O)NC4CCCCC4)c2C3=O)CC1	D1 ag 35, D1 antagonist -31, TRHR ag 39
CC(=O)Nc1ccc(-c2ccc(NC(C)=O)c(O)c2)cc1O	D1 antagonist -32
CC1=Nc2cc(C(=O)N3CCCCC3)ccc2Sc2ccc(C)cc21	D1 antagonist -44!
CC(=O)c1ccc(NC(=O)c2cnn(-c3cccc(C)c3)c2-n2cccc2)cc1	none (no result: D1 ag, D1 PAM, D1 antagonist, TRHR ag, TRHR PAM)
O=C(NC(=S)Nc1ccccn1)c1cccc([N+](=O)[O-])c1	D1 antagonist -55.0
O=C(Nc1ccc(F)cc1)C(Sc1nc2ccccc2[nH]1)c1ccccc1 (stereo not drawn)	D1 antagonist -42
Cc1cc(NC(=O)CCCSc2nc(-c3ccco3)cc(C(F)(F)F)n2)no1	none
COC(=O)c1ccc(NC2CC(=O)N(c3ccccc3C)C2=O)cc1 (stereo not drawn)	D1 antagonist -33
CCCNC(=S)NC1CC2CCC(C1)N2Cc1ccccc1 (stereo not drawn)	none
CC(C)CCn1nc(C(=O)Nc2nccs2)c2ccccc2c1=O	none (no result: D1 ag, D1 PAM, D1 antagonist, TRHR ag, TRHR PAM)
Nc1cc(-c2ccccc2)n2c(n1)nc1ccccc12	none
O=C(O)c1cc(N/N=C/c2cccnc2)ccc1Cl	D1 antagonist -33
NNC(=O)C=C1CCN(c2ncc(C(F)(F)F)cc2Cl)CC1	none
CCOc1ccc(N(C)c2ccc(/C=C3/SC(=S)NC3=O)cc2)cc1	D1 ag 133
O=C(Nc1nnc(SCC(=O)N2CCOCC2)s1)C1CC(=O)N(c2ccc(F)cc2)C1 (stereo not drawn)	D1 antagonist -47
O=C(Cc1cccc(C(F)(F)F)c1)NCC1(N2CCCCC2)CCCCC1	none (no result: D1 ag, D1 PAM, D1 antagonist, TRHR ag, TRHR PAM)

Screening data deposited in PubChem BioAssay by National Center for Advancing Translational Sciences (NCATS).
